Measurements reported in PubChem BioAssay AID1159580 (chemical genetic matrix, 2015).
Out of some 5,500 compounds screened, about 2,000 (36%) were called active. About 18% were inconclusive and are not listed. Cut-off read from the data, not from the text of the source: active = normalized growth mostly below about 0.91 (no sharp cut-off); inconclusive = no clear call, values can overlap the other calls; inactive = mostly above about 0.92. The list shows a part of the results.

Assay: chemical genetic growth profiling, strain panel (AID 1159580);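 note: tested at 20 µM; growth read once vehicle control cultures reached saturation at 30 °C; 1 = growth at the plate median or of vehicle wells; lower values mean less growth of the strain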
Conditions: growth OD

Measured: normalized growth

COc1ccc2c(c1)[C@@]1(C)CCC(=O)C[C@H]1CC2
inactive: S. cerevisiae deletion strains, locus YAL013W, strain DEP1, active compounds read low 0.984 | S. cerevisiae deletion strains, locus YAL021C, strain ccr4, active compounds read low 0.989 | S. cerevisiae deletion strains, locus YAL026C, strain drs2, active compounds read low 0.982 | S. cerevisiae deletion strains, locus YAL030W, strain snc1, active compounds read low 0.959 | S. cerevisiae deletion strains, locus YBL061C, strain skt5, active compounds read low 0.989 | S. cerevisiae deletion strains, locus YBR009C, strain hhf1, active compounds read low 0.98 | S. cerevisiae deletion strains, locus YBR021W, strain FUR4, active compounds read low 0.969 | S. cerevisiae deletion strains, locus YBR023C, strain chs3, active compounds read low 0.98 | S. cerevisiae deletion strains, locus YBR171W, strain sec66, active compounds read low 0.93 | S. cerevisiae deletion strains, locus YBR229C, strain ROT2, active compounds read low 0.994 | S. cerevisiae deletion strains, locus YBR231C, strain swc5, active compounds read low 0.986 | S. cerevisiae deletion strains, locus YBR279W, strain paf1, active compounds read low 0.98 | S. cerevisiae deletion strains, locus YCL011C, strain gbp2, active compounds read low 0.961 | S. cerevisiae deletion strains, locus YCL016C, strain dcc1, active compounds read low 0.976 | S. cerevisiae deletion strains, locus YCL029C, strain bik1, active compounds read low 0.985 | S. cerevisiae deletion strains, locus YCL061C, strain MRC1, active compounds read low 0.949 | S. cerevisiae deletion strains, locus YCL069W, strain vba3, active compounds read low 0.963 | S. cerevisiae deletion strains, locus YCR088W, strain abp1, active compounds read low 0.978 | S. cerevisiae deletion strains, locus YDL005C, strain med2, active compounds read low 0.954 | S. cerevisiae deletion strains, locus YDL035C, strain GPR1, active compounds read low 1.01 | S. cerevisiae deletion strains, locus YDL040C, strain nat1, active compounds read low 0.969 | S. cerevisiae deletion strains, locus YDL074C, strain BRE1, active compounds read low 1.01 | S. cerevisiae deletion strains, locus YDL101C, strain DUN1, active compounds read low 1 | S. cerevisiae deletion strains, locus YDL134C, strain PPH21, active compounds read low 0.995 | S. cerevisiae deletion strains, locus YDL185W, strain tfp1, active compounds read low 0.977 | S. cerevisiae deletion strains, locus YDL192W, strain arf1, active compounds read low 0.98 | S. cerevisiae deletion strains, locus YDR001C, strain nth1, active compounds read low 0.973 | S. cerevisiae deletion strains, locus YDR069C, strain doa4, active compounds read low 0.963 | S. cerevisiae deletion strains, locus YDR101C, strain arx1, active compounds read low 0.985 | S. cerevisiae deletion strains, locus YDR137W, strain rgp1, active compounds read low 0.902 | S. cerevisiae deletion strains, locus YDR159W, strain sac3, active compounds read low 0.937 | S. cerevisiae deletion strains, locus YDR162C, strain NBP2, active compounds read low 1.01 | S. cerevisiae deletion strains, locus YDR195W, strain ref2 1.01 | S. cerevisiae deletion strains, locus YDR297W, strain sur2, active compounds read low 0.98 | S. cerevisiae deletion strains, locus YDR318W, strain mcm21, active compounds read low 0.975 | S. cerevisiae deletion strains, locus YDR334W, strain swr1, active compounds read low 0.94 | S. cerevisiae deletion strains, locus YDR335W, strain msn5, active compounds read low 0.967 | S. cerevisiae deletion strains, locus YDR388W, active compounds read low 0.978 | S. cerevisiae deletion strains, locus YDR392W, strain spt3, active compounds read low 0.938 | S. cerevisiae deletion strains, locus YDR502C, strain sam2, active compounds read low 0.951 | S. cerevisiae deletion strains, locus YEL003W, strain gim4, active compounds read low 0.942 | S. cerevisiae deletion strains, locus YEL037C, strain rad23, active compounds read low 0.97 | S. cerevisiae deletion strains, locus YEL061C, strain CIN8 (second series), active compounds read low 0.97 | S. cerevisiae deletion strains, locus YER015W, strain faa2, active compounds read low 0.973 | S. cerevisiae deletion strains, locus YER016W, strain bim1, active compounds read low 0.965 | S. cerevisiae deletion strains, locus YER110C, active compounds read low 0.958 | S. cerevisiae deletion strains, locus YER111C, strain swi4, active compounds read low 0.942 | S. cerevisiae deletion strains, locus YER155C, strain BEM2 (second series), active compounds read low 0.899 | S. cerevisiae deletion strains, locus YER155C, strain BEM2, active compounds read low 0.989 | S. cerevisiae deletion strains, locus YER167W, strain BCK2, active compounds read low 0.996 | S. cerevisiae deletion strains, locus YFR010W, strain ubp6, active compounds read low 0.992 | S. cerevisiae deletion strains, locus YGL078C, strain dbp3, active compounds read low 0.983 | S. cerevisiae deletion strains, locus YGL086W, strain mad1, active compounds read low 0.964 | S. cerevisiae deletion strains, locus YGL173C, strain kem1, active compounds read low 0.949 | S. cerevisiae deletion strains, locus YGL227W, strain vid30, active compounds read low 0.96 | S. cerevisiae deletion strains, locus YGL240W, strain doc1, active compounds read low 0.923 | S. cerevisiae deletion strains, locus YGL248W, strain PDE1, active compounds read low 0.998 | S. cerevisiae deletion strains, locus YGL253W, strain hxk2, active compounds read low 0.932 | S. cerevisiae deletion strains, locus YGR135W, strain pre9, active compounds read low 0.947 | S. cerevisiae deletion strains, locus YGR252W, strain gcn5, active compounds read low 0.933 | S. cerevisiae deletion strains, locus YHR013C, strain ard1, active compounds read low 0.966 | S. cerevisiae deletion strains, locus YHR027C, strain rpn1, active compounds read low 0.965 | S. cerevisiae deletion strains, locus YHR079C, strain IRE1 (second series), active compounds read low 0.977 | S. cerevisiae deletion strains, locus YHR094C, strain hxt1, active compounds read low 0.968 | S. cerevisiae deletion strains, locus YHR129C, strain ARP1, active compounds read low 0.992 | S. cerevisiae deletion strains, locus YHR142W, strain chs7, active compounds read low 0.954 | S. cerevisiae deletion strains, locus YHR200W, strain rpn10, active compounds read low 0.971 | S. cerevisiae deletion strains, locus YIL066C, strain RNR3, active compounds read low 1.01 | S. cerevisiae deletion strains, locus YIL073C, strain SPO22, active compounds read low 0.964 | S. cerevisiae deletion strains, locus YIL125W, strain kgd1, active compounds read low 0.994 | S. cerevisiae deletion strains, locus YIR030C, strain dcg1, active compounds read low 0.974 | S. cerevisiae deletion strains, locus YJL092W, strain hpr5, active compounds read low 0.948 | S. cerevisiae deletion strains, locus YJL095W, strain BCK1 (second series), active compounds read low 0.959 | S. cerevisiae deletion strains, locus YJL095W, strain BCK1, active compounds read low 0.958 | S. cerevisiae deletion strains, locus YJL115W, strain asf1, active compounds read low 0.936 | S. cerevisiae deletion strains, locus YJL129C, strain trk1, active compounds read low 0.973 | S. cerevisiae deletion strains, locus YJL134W, strain LCB3, active compounds read low 0.995 | S. cerevisiae deletion strains, locus YJL154C, strain vps35, active compounds read low 0.958 | S. cerevisiae deletion strains, locus YJL164C, strain tpk1, active compounds read low 0.972 | S. cerevisiae deletion strains, locus YJL166W, strain qcr8, active compounds read low 0.96 | S. cerevisiae deletion strains, locus YJL168C, strain set2, active compounds read low 0.951 | S. cerevisiae deletion strains, locus YJL187C, strain SWE1 (second series), active compounds read low 0.998 | S. cerevisiae deletion strains, locus YKL009W, strain mrt4, active compounds read low 0.997 | S. cerevisiae deletion strains, locus YKL068W, active compounds read low 0.993 | S. cerevisiae deletion strains, locus YKL085W, strain MDH1 (second series), active compounds read low 0.986 | S. cerevisiae deletion strains, locus YKL085W, strain MDH1, active compounds read low 0.986 | S. cerevisiae deletion strains, locus YKL160W, strain elf1, active compounds read low 0.977 | S. cerevisiae deletion strains, locus YKL190W, strain CNB1, active compounds read low 0.994 | S. cerevisiae deletion strains, locus YKR001C, strain vps1, active compounds read low 0.953 | S. cerevisiae deletion strains, locus YKR026C, strain gcn3, active compounds read low 0.976 | S. cerevisiae deletion strains, locus YKR091W, strain srl3, active compounds read low 0.968 | S. cerevisiae deletion strains, locus YLL001W, strain dnm1, active compounds read low 0.951 | S. cerevisiae deletion strains, locus YLL026W, active compounds read low 0.964 | S. cerevisiae deletion strains, locus YLL041C, strain sdh2, active compounds read low 0.98 | S. cerevisiae deletion strains, locus YLR027C, strain aat2, active compounds read low 0.968 | S. cerevisiae deletion strains, locus YLR039C, strain RIC1, active compounds read low 0.96 | S. cerevisiae deletion strains, locus YLR058C, strain SHM2, active compounds read low 0.995 | S. cerevisiae deletion strains, locus YLR102C, strain apc9, active compounds read low 0.985 | S. cerevisiae deletion strains, locus YLR221C, strain rsa3, active compounds read low 0.969 | S. cerevisiae deletion strains, locus YLR258W, strain gsy2, active compounds read low 0.967 | S. cerevisiae deletion strains, locus YLR262C, strain YPT6 (second series), active compounds read low 0.969 | S. cerevisiae deletion strains, locus YLR262C, strain YPT6, active compounds read low 0.973 | S. cerevisiae deletion strains, locus YLR268W, strain sec22, active compounds read low 0.965 | S. cerevisiae deletion strains, locus YLR320W, strain mms22, active compounds read low 0.966 | S. cerevisiae deletion strains, locus YLR342W, strain FKS1, active compounds read low 0.969 | S. cerevisiae deletion strains, locus YLR357W, strain rsc2, active compounds read low 0.947 | S. cerevisiae deletion strains, locus YLR370C, strain arc18, active compounds read low 0.953 | S. cerevisiae deletion strains, locus YLR371W, strain rom2, active compounds read low 0.98 | S. cerevisiae deletion strains, locus YLR384C, strain iki3, active compounds read low 0.969 | S. cerevisiae deletion strains, locus YLR418C, strain cdc73, active compounds read low 0.956 | S. cerevisiae deletion strains, locus YML016C, strain PPZ1, active compounds read low 0.989 | S. cerevisiae deletion strains, locus YML032C, strain rad52, active compounds read low 0.988 | S. cerevisiae deletion strains, locus YML120C, strain ndi1, active compounds read low 0.953 | S. cerevisiae deletion strains, locus YML124C, strain tub3, active compounds read low 0.976 | S. cerevisiae deletion strains, locus YMR058W, strain fet3, active compounds read low 0.948 | S. cerevisiae deletion strains, locus YMR078C, strain ctf18, active compounds read low 0.965 | S. cerevisiae deletion strains, locus YMR125W, strain sto1, active compounds read low 0.97 | S. cerevisiae deletion strains, locus YMR129W, active compounds read low 0.994 | S. cerevisiae deletion strains, locus YMR205C, strain PFK2, active compounds read low 0.976 | S. cerevisiae deletion strains, locus YMR223W, strain ubp8, active compounds read low 0.98 | S. cerevisiae deletion strains, locus YMR231W, strain pep5, active compounds read low 0.968 | S. cerevisiae deletion strains, locus YMR307W, strain GAS1, active compounds read low 1 | S. cerevisiae deletion strains, locus YNL067W, strain RPL9B, active compounds read low 0.975 | S. cerevisiae deletion strains, locus YNL071W, strain lat1, active compounds read low 0.955 | S. cerevisiae deletion strains, locus YNL153C, strain GIM3, active compounds read low 0.995 | S. cerevisiae deletion strains, locus YNL233W, strain BNI4, active compounds read low 0.959 | S. cerevisiae deletion strains, locus YNL248C, strain rpa49, active compounds read low 1.03 | S. cerevisiae deletion strains, locus YNL250W, strain rad50, active compounds read low 0.968 | S. cerevisiae deletion strains, locus YNL271C, strain bni1, active compounds read low 0.97 | S. cerevisiae deletion strains, locus YNL298W, strain CLA4, active compounds read low 0.976 | S. cerevisiae deletion strains, locus YNL307C, strain MCK1, active compounds read low 0.963 | S. cerevisiae deletion strains, locus YNL322C, strain KRE1 (second series), active compounds read low 0.964 | S. cerevisiae deletion strains, locus YNL322C, strain KRE1, active compounds read low 0.989 | S. cerevisiae deletion strains, locus YNR049C, strain mso1, active compounds read low 0.932 | S. cerevisiae deletion strains, locus YNR052C, strain pop2, active compounds read low 0.971 | S. cerevisiae deletion strains, locus YOL012C, strain htz1 1.7 | S. cerevisiae deletion strains, locus YOL147C, strain pex11, active compounds read low 0.967 | S. cerevisiae deletion strains, locus YOR001W, strain rrp6, active compounds read low 0.97 | S. cerevisiae deletion strains, locus YOR061W, strain CKA2, active compounds read low 1 | S. cerevisiae deletion strains, locus YOR069W, strain VPS5, active compounds read low 0.989 | S. cerevisiae deletion strains, locus YOR070C, strain gyp1, active compounds read low 0.97 | S. cerevisiae deletion strains, locus YOR080W, strain dia2, active compounds read low 0.956 | S. cerevisiae deletion strains, locus YOR083W, strain WHI5, active compounds read low 0.969 | S. cerevisiae deletion strains, locus YOR106W, strain vam3, active compounds read low 1 | S. cerevisiae deletion strains, locus YOR136W, strain idh2, active compounds read low 0.98 | S. cerevisiae deletion strains, locus YOR144C, strain elg1, active compounds read low 0.975 | S. cerevisiae deletion strains, locus YOR184W, strain ser1, active compounds read low 0.92 | S. cerevisiae deletion strains, locus YOR265W, strain rbl2, active compounds read low 0.973 | S. cerevisiae deletion strains, locus YOR270C, strain vph1, active compounds read low 0.997 | S. cerevisiae deletion strains, locus YOR290C, strain snf2, active compounds read low 0.957 | S. cerevisiae deletion strains, locus YOR316C, strain cot1, active compounds read low 0.974 | S. cerevisiae deletion strains, locus YPL051W, strain arl3, active compounds read low 0.985 | S. cerevisiae deletion strains, locus YPL078C, strain atp4, active compounds read low 0.95 | S. cerevisiae deletion strains, locus YPL106C, strain sse1, active compounds read low 0.928 | S. cerevisiae deletion strains, locus YPL240C, strain hsp82, active compounds read low 0.977 | S. cerevisiae deletion strains, locus YPR119W, strain clb2, active compounds read low 0.974 | S. cerevisiae deletion strains, locus YPR141C, strain kar3, active compounds read low 0.976 | S. cerevisiae deletion strains, locus YPR163C, strain tif3, active compounds read low 0.973 | S. cerevisiae deletion strains, locus YPR167C, strain met16, active compounds read low 0.974 | S. cerevisiae deletion strains, strain wtn01, active compounds read low 0.972 | S. cerevisiae strains, strain wild type, active compounds read low 1.01
